# In PubChem BioAssay AID1159580 (chemical genetic matrix, 2015):
# Out of some 5,500 compounds screened, about 2,000 (36%) were called active. About 18% were inconclusive and are not listed. This is one part of the list. Unmarked numbers belong to inactive results. Cut-off read from the data, not from the text of the source: active = normalized growth mostly below about 0.91 (no sharp cut-off); inconclusive = no clear call, values can overlap the other calls; inactive = mostly above about 0.92.
# Experiment: chemical genetic growth profiling, strain panel (AID 1159580);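 note: tested at 20 µM; growth read once vehicle control cultures reached saturation at 30 °C; 1 = growth at the plate median or of vehicle wells; lower values mean less growth of the strain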
# Settings: growth OD
smiles,measurement,setting,value
O=C1OC(c2ccc(O)cc2)(c2ccc(O)cc2)c2ccccc21,normalized growth,"S. cerevisiae deletion strains, locus YJR043C, strain POL32, stronger effect = lower value",0.991
same,normalized growth,"S. cerevisiae deletion strains, locus YJR066W, strain TOR1, stronger effect = lower value",0.937
same,normalized growth,"S. cerevisiae deletion strains, locus YKL009W, strain mrt4, stronger effect = lower value",0.979
same,normalized growth,"S. cerevisiae deletion strains, locus YKL068W, stronger effect = lower value",0.991
same,normalized growth,"S. cerevisiae deletion strains, locus YKL085W, strain MDH1 (second series), stronger effect = lower value",0.975
same,normalized growth,"S. cerevisiae deletion strains, locus YKL085W, strain MDH1, stronger effect = lower value",0.975
same,normalized growth,"S. cerevisiae deletion strains, locus YKL160W, strain elf1, stronger effect = lower value",0.97
same,normalized growth,"S. cerevisiae deletion strains, locus YKL190W, strain CNB1, stronger effect = lower value",0.994
same,normalized growth,"S. cerevisiae deletion strains, locus YKR001C, strain vps1, stronger effect = lower value",0.993
same,normalized growth,"S. cerevisiae deletion strains, locus YKR091W, strain srl3, stronger effect = lower value",0.989
same,normalized growth,"S. cerevisiae deletion strains, locus YLL001W, strain dnm1, stronger effect = lower value",0.964
same,normalized growth,"S. cerevisiae deletion strains, locus YLL026W, stronger effect = lower value",0.973
same,normalized growth,"S. cerevisiae deletion strains, locus YLL041C, strain sdh2, stronger effect = lower value",0.979
same,normalized growth,"S. cerevisiae deletion strains, locus YLR027C, strain aat2, stronger effect = lower value",0.983
same,normalized growth,"S. cerevisiae deletion strains, locus YLR039C, strain RIC1, stronger effect = lower value",0.96
same,normalized growth,"S. cerevisiae deletion strains, locus YLR058C, strain SHM2, stronger effect = lower value",0.995
same,normalized growth,"S. cerevisiae deletion strains, locus YLR102C, strain apc9, stronger effect = lower value",0.978
same,normalized growth,"S. cerevisiae deletion strains, locus YLR113W, strain HOG1, stronger effect = lower value",0.974
same,normalized growth,"S. cerevisiae deletion strains, locus YLR221C, strain rsa3, stronger effect = lower value",1.01
same,normalized growth,"S. cerevisiae deletion strains, locus YLR258W, strain gsy2, stronger effect = lower value",0.973
same,normalized growth,"S. cerevisiae deletion strains, locus YLR262C, strain YPT6 (second series), stronger effect = lower value",0.995
same,normalized growth,"S. cerevisiae deletion strains, locus YLR262C, strain YPT6, stronger effect = lower value",0.946
same,normalized growth,"S. cerevisiae deletion strains, locus YLR268W, strain sec22, stronger effect = lower value",0.916
same,normalized growth,"S. cerevisiae deletion strains, locus YLR320W, strain mms22, stronger effect = lower value",1
same,normalized growth,"S. cerevisiae deletion strains, locus YLR330W, strain CHS5, stronger effect = lower value",0.982
same,normalized growth,"S. cerevisiae deletion strains, locus YLR342W, strain FKS1 (second series), stronger effect = lower value",0.998
same,normalized growth,"S. cerevisiae deletion strains, locus YLR342W, strain FKS1, stronger effect = lower value",0.994
same,normalized growth,"S. cerevisiae deletion strains, locus YLR357W, strain rsc2, stronger effect = lower value",0.949
same,normalized growth,"S. cerevisiae deletion strains, locus YLR370C, strain arc18, stronger effect = lower value",0.989
same,normalized growth,"S. cerevisiae deletion strains, locus YLR371W, strain rom2, stronger effect = lower value",0.948
same,normalized growth,"S. cerevisiae deletion strains, locus YLR384C, strain iki3, stronger effect = lower value",0.981
same,normalized growth,"S. cerevisiae deletion strains, locus YLR418C, strain cdc73, stronger effect = lower value",0.835 (active)
same,normalized growth,"S. cerevisiae deletion strains, locus YML016C, strain PPZ1, stronger effect = lower value",1
same,normalized growth,"S. cerevisiae deletion strains, locus YML032C, strain rad52, stronger effect = lower value",0.956
same,normalized growth,"S. cerevisiae deletion strains, locus YML120C, strain ndi1, stronger effect = lower value",0.977
same,normalized growth,"S. cerevisiae deletion strains, locus YML124C, strain tub3, stronger effect = lower value",0.978
same,normalized growth,"S. cerevisiae deletion strains, locus YMR058W, strain fet3, stronger effect = lower value",0.966
same,normalized growth,"S. cerevisiae deletion strains, locus YMR078C, strain ctf18, stronger effect = lower value",0.968
same,normalized growth,"S. cerevisiae deletion strains, locus YMR125W, strain sto1, stronger effect = lower value",0.962
same,normalized growth,"S. cerevisiae deletion strains, locus YMR129W, stronger effect = lower value",0.987
same,normalized growth,"S. cerevisiae deletion strains, locus YMR205C, strain PFK2, stronger effect = lower value",0.971
same,normalized growth,"S. cerevisiae deletion strains, locus YMR223W, strain ubp8, stronger effect = lower value",0.997
same,normalized growth,"S. cerevisiae deletion strains, locus YMR231W, strain pep5, stronger effect = lower value",0.992
same,normalized growth,"S. cerevisiae deletion strains, locus YMR307W, strain GAS1, stronger effect = lower value",0.909
same,normalized growth,"S. cerevisiae deletion strains, locus YNL067W, strain RPL9B, stronger effect = lower value",0.987
same,normalized growth,"S. cerevisiae deletion strains, locus YNL071W, strain lat1, stronger effect = lower value",0.95
same,normalized growth,"S. cerevisiae deletion strains, locus YNL153C, strain GIM3, stronger effect = lower value",1
same,normalized growth,"S. cerevisiae deletion strains, locus YNL183C, strain NPR1, stronger effect = lower value",0.956
same,normalized growth,"S. cerevisiae deletion strains, locus YNL209W, strain ssb2, stronger effect = lower value",0.99
same,normalized growth,"S. cerevisiae deletion strains, locus YNL233W, strain BNI4, stronger effect = lower value",0.981
same,normalized growth,"S. cerevisiae deletion strains, locus YNL250W, strain rad50, stronger effect = lower value",0.99
same,normalized growth,"S. cerevisiae deletion strains, locus YNL271C, strain bni1, stronger effect = lower value",0.988
same,normalized growth,"S. cerevisiae deletion strains, locus YNL298W, strain CLA4, stronger effect = lower value",0.99
same,normalized growth,"S. cerevisiae deletion strains, locus YNL307C, strain MCK1, stronger effect = lower value",0.937
same,normalized growth,"S. cerevisiae deletion strains, locus YNL322C, strain KRE1 (second series), stronger effect = lower value",0.991
same,normalized growth,"S. cerevisiae deletion strains, locus YNL322C, strain KRE1, stronger effect = lower value",0.994
same,normalized growth,"S. cerevisiae deletion strains, locus YNR049C, strain mso1, stronger effect = lower value",0.99
same,normalized growth,"S. cerevisiae deletion strains, locus YNR052C, strain pop2, stronger effect = lower value",0.969
same,normalized growth,"S. cerevisiae deletion strains, locus YOL006C, strain TOP1, stronger effect = lower value",0.952
same,normalized growth,"S. cerevisiae deletion strains, locus YOL012C, strain htz1",0.612
same,normalized growth,"S. cerevisiae deletion strains, locus YOL147C, strain pex11, stronger effect = lower value",0.981
same,normalized growth,"S. cerevisiae deletion strains, locus YOR001W, strain rrp6, stronger effect = lower value",0.973
same,normalized growth,"S. cerevisiae deletion strains, locus YOR061W, strain CKA2, stronger effect = lower value",1
same,normalized growth,"S. cerevisiae deletion strains, locus YOR069W, strain VPS5, stronger effect = lower value",0.988
same,normalized growth,"S. cerevisiae deletion strains, locus YOR070C, strain gyp1, stronger effect = lower value",0.991
same,normalized growth,"S. cerevisiae deletion strains, locus YOR080W, strain dia2, stronger effect = lower value",0.981
same,normalized growth,"S. cerevisiae deletion strains, locus YOR083W, strain WHI5, stronger effect = lower value",0.983
same,normalized growth,"S. cerevisiae deletion strains, locus YOR106W, strain vam3, stronger effect = lower value",0.944
same,normalized growth,"S. cerevisiae deletion strains, locus YOR136W, strain idh2, stronger effect = lower value",0.983
same,normalized growth,"S. cerevisiae deletion strains, locus YOR144C, strain elg1, stronger effect = lower value",0.987
same,normalized growth,"S. cerevisiae deletion strains, locus YOR184W, strain ser1, stronger effect = lower value",0.939
same,normalized growth,"S. cerevisiae deletion strains, locus YOR231W, strain MKK1, stronger effect = lower value",0.974
same,normalized growth,"S. cerevisiae deletion strains, locus YOR265W, strain rbl2, stronger effect = lower value",0.995
same,normalized growth,"S. cerevisiae deletion strains, locus YOR270C, strain vph1, stronger effect = lower value",0.89
same,normalized growth,"S. cerevisiae deletion strains, locus YOR290C, strain snf2, stronger effect = lower value",0.965
same,normalized growth,"S. cerevisiae deletion strains, locus YOR316C, strain cot1, stronger effect = lower value",0.968
same,normalized growth,"S. cerevisiae deletion strains, locus YPL051W, strain arl3, stronger effect = lower value",1
same,normalized growth,"S. cerevisiae deletion strains, locus YPL078C, strain atp4, stronger effect = lower value",0.952
same,normalized growth,"S. cerevisiae deletion strains, locus YPL106C, strain sse1, stronger effect = lower value",1.01
same,normalized growth,"S. cerevisiae deletion strains, locus YPL240C, strain hsp82, stronger effect = lower value",0.982
same,normalized growth,"S. cerevisiae deletion strains, locus YPL241C, strain CIN2, stronger effect = lower value",0.989
same,normalized growth,"S. cerevisiae deletion strains, locus YPL256C, strain CLN2, stronger effect = lower value",0.965
same,normalized growth,"S. cerevisiae deletion strains, locus YPR119W, strain clb2, stronger effect = lower value",0.98
same,normalized growth,"S. cerevisiae deletion strains, locus YPR141C, strain kar3, stronger effect = lower value",0.998
same,normalized growth,"S. cerevisiae deletion strains, locus YPR163C, strain tif3, stronger effect = lower value",0.965
same,normalized growth,"S. cerevisiae deletion strains, locus YPR167C, strain met16, stronger effect = lower value",0.972
same,normalized growth,"S. cerevisiae deletion strains, strain wtn01, stronger effect = lower value",0.954
same,normalized growth,"S. cerevisiae strains, strain wild type, stronger effect = lower value",0.998
